The values that follow come from ChEMBL document CHEMBL4513216, “Probing the Open Global Health Chemical Diversity Library for Multistage-Active Starting Points for Next-Generation Antimalarials” (ACS Infect Dis, 2020).

The structures appear in SMILES notation. About 8,600 (12%) of roughly 69,000 compounds showed an effect of 50% or more. The sample holds strong results, similar compounds and a random draw of the others, so the mix is not that of the screen.

The assay deals with Plasmodium berghei. The assay can be described thus: Screen against P. berghei liver stage (PbLuc), transformed with Luciferase, at 10uM. Type of assay: functional, HepG2. The note with it: tested at 10 uM.
Consider `Cc1ccccc1OCC(=O)N1CCCC(CNS(C)(=O)=O)C1` (centres undefined), for which the INHIBITION is -3.8%.

`COc1ccc(C(C)Nc2cnn(C)c(=O)c2Cl)cc1OC` (centres undefined): the INHIBITION is given as 68.9%.

With `Cc1nccn1CCCNc1ncccc1C#N`, the INHIBITION is recorded as 18.4%.

In the case of `O=C(C[S+]([O-])Cc1ccc(F)cc1Cl)NC1CCCC1` (centres undefined), the INHIBITION was found to be 66.7%.

On to `CN(C(=O)CSc1ncc[nH]1)C1CC1`, for which the INHIBITION amounted to 53.9%.

On to `CC(=O)N1CCN(c2cc(CCN)nc(C3CC3)n2)CC1`, for which the INHIBITION is 3.91%.

As for `CCc1nc(CN2CCN(C(=O)c3cc(C)nn3C)CC2)cs1`, the INHIBITION was determined as 76.9%.

Turning to `CCS(=O)(=O)Nc1ccc2c(c1)OCC(C)(C)C(=O)N2C`, the INHIBITION was 25.8%.

Turning to `Cc1cnn(CCNCC(O)COc2ccc(Cl)cc2)c1` (centres undefined), the INHIBITION amounted to 45.8%.

Turning to `CCCc1cncnc1N1CCC2(CCC(=O)N(CCCO)C2)CC1`, the INHIBITION is recorded as -43.8%.

Turning to `CC(NC(=O)Nc1nccs1)c1ccncc1` (centres undefined), the INHIBITION is listed as 5.91%.

Regarding `CCCc1noc(CN2CCCC2c2noc(C3CC3)n2)n1` (centres undefined), the INHIBITION was 40.9%.

With `Cc1cc2ncn(C[C@]3(O)CCCN4CCCC[C@@H]43)c2cc1C`, the INHIBITION is recorded as 49.4%.

Consider `CC(=O)N1CCC(n2ccc(-c3cnc(NCC(C)C)nc3)n2)CC1`, for which the INHIBITION came to 56%.

On to `Fc1cccc(-c2nnn3c2COC(CNCc2ccsc2)C3)c1` (centres undefined), for which the INHIBITION amounted to 52%.

As for `Cc1cccc(OC2CCN(c3nccnc3C#N)CC2)n1`, the INHIBITION amounted to 11.4%.

In the case of `c1cncc(N2CCCC3(CCN(CCN4CCCC4)CC3)C2)c1`, the INHIBITION came to -26.1%.

Take `Cc1cc(CC(=O)NC2CCCN(c3ccccc3F)C2=O)n[nH]1` (centres undefined): the INHIBITION is recorded as 13.6%.

Take `O=C(NCc1ccccc1)N1CCc2ncnc(NC3CC3)c2CC1`: the INHIBITION was 40.3%.

In the case of `Cc1[nH]c2ccccc2c1CCNc1ncnc2c1CCNCC2`, the INHIBITION worked out at 72.1%.

`CN1C[C@H]2N(c3ncccn3)CCC[C@@]2(C(=O)NCC2CC2)C1`: the INHIBITION is 67.5%.

As to `CN1C(=O)Cc2cc(-c3csc(CCN4CCOC4=O)n3)ccc21`, the INHIBITION amounted to 19.2%.

Regarding `CC(C)c1nc2n(n1)CC(NCc1nnc(C3CC3)o1)CC2` (centres undefined), the INHIBITION is on record as -2.53%.

In the case of `COc1ccc(CN2CCC(c3cc(O)nc(C)n3)C2)c(F)c1` (centres undefined), the INHIBITION is on record as 21.9%.

`CCOC(C)c1nccn1CC(=O)Nc1cc(C)on1` (centres undefined): the INHIBITION was 15.4%.

As to `O=C1CO[C@@H]2CN(S(=O)(=O)c3ccc(F)cc3)C[C@H]2N1`, the INHIBITION is reported as 82.2%.

`Cc1cc(NCCNc2ccc(C#N)cn2)nc(C)n1`: the INHIBITION was -14.1%.

On to `Cn1cc(Br)c(=O)c(NS(=O)(=O)c2ccc(Cl)cc2)c1`, for which the INHIBITION is -4.68%.

`CCc1nnc(CN2CCC(C3CCCCCN3C(=O)C3CC3)CC2)o1` (centres undefined): the INHIBITION was found to be 62.8%.

For `COC(=O)c1cc(OCC2CCC2)cc(C(=O)NCC(C)(C)O)c1`, the INHIBITION is reported as 40.2%.

`O=C(COc1cccc2c1CCC2=O)NCCOc1ccccc1`: the INHIBITION stood at 41.8%.

As to `COCc1ncc(-c2nccn2CCn2cnnc2)cn1`, the INHIBITION came out at -0.614%.

Consider `CS(=O)(=O)NCc1nnc2n1CCN(Cc1ccccn1)C2`, for which the INHIBITION is 36.9%.

Turning to `CCOCC1CN(C(=O)N(C)C)Cc2nnn(CC3CC3)c21` (centres undefined), the INHIBITION amounted to -3.51%.

Consider `CNC(=O)CN1CCC(c2nn(C)c(=O)n2-c2ccccc2)CC1`, for which the INHIBITION is listed as 53.7%.

As for `Cc1noc(CN2CCN(C(=O)N(C)C)CC2)n1`, the INHIBITION was found to be 23.5%.

As to `CN(C)C(=O)COc1ccccc1CNC1CCc2ncnn2C1` (centres undefined), the INHIBITION turned out to be 33.6%.

For `CC(NCCCN1CCCC1=O)c1cc(Br)ccc1O` (centres undefined), the INHIBITION was -1.3%.

For `O=C(Cn1cccn1)Nc1ccc(N2CCCCC2)cc1`, the INHIBITION came to 50.2%.

`Cn1ccc2ccc(C(=O)Nc3nc[nH]n3)cc21`: the INHIBITION is reported as 46.4%.

As to `OC1CN(Cc2cccc(N3CCOCC3)c2)Cc2ccccc21` (centres undefined), the INHIBITION is 28.7%.

As to `CC(=O)N1Cc2ccccc2OC2(CCN(C(=O)C3CCOC3)CC2)C1` (centres undefined), the INHIBITION came to 6.26%.

In the case of `COCC1CC2(CCN(CC3CC3)CC2)CN1c1ncccn1` (centres undefined), the INHIBITION was 18.2%.

Turning to `CC(C)(CNC(=O)COc1cccc(F)c1)C(N)=O`, the INHIBITION is reported as 46.75%.

Turning to `Cc1ccc(-c2cc(C(=O)N(C)Cc3noc4c3CCCC4)[nH]n2)o1`, the INHIBITION was 34.5%.

For the compound `CCn1nc(C)c(CN(CCCN(C)C)Cc2ccccn2)c1C`, the INHIBITION is listed as -37.4%.

Turning to `CS(=O)(=O)N1CCOCC2(CN(Cc3ccsc3)CCO2)C1` (centres undefined), the INHIBITION turned out to be 0.139%.

Take `Cc1cc(CN2CC[C@H]3[C@H]2CCN3S(C)(=O)=O)oc1C`: the INHIBITION is on record as 16.1%.

For `Cn1cnc(S(=O)(=O)N2CCCC2c2cnccn2)c1` (centres undefined), the INHIBITION amounted to 22%.

For the compound `Cc1ncc2c(c1CNC(=O)C1(C)CCCCO1)CCNC2` (centres undefined), the INHIBITION worked out at 36.9%.

For the compound `COCc1nc(C2CC2)nn1-c1cccc(F)c1`, the INHIBITION came to -19.8%.

As for `c1ncn(CC2CN(Cc3ccc4c(c3)OCCO4)CCO2)n1` (centres undefined), the INHIBITION was found to be 17.4%.

On to `CC(=O)Nc1sc2c(c1C(=O)O)CCc1ccccc1-2`, for which the INHIBITION is recorded as 11.1%.

On to `CCc1nc(C2CCCN2C(=O)c2ccc3c(c2)nnn3C)no1` (centres undefined), for which the INHIBITION was determined as 62.6%.

`COc1c(C2CCCN2C(=O)c2cccnc2N(C)C)c(C)nn1C` (centres undefined): the INHIBITION was 23.4%.

For `CCN(Cc1ccc2c(c1)OCCO2)C(=O)NCc1nncn1CC`, the INHIBITION is 11.4%.

For `Clc1ccc(C2(CNC3=NCCN3)CCCCC2)cc1`, the INHIBITION is given as 74%.

As for `Cc1ccc(CN2CCC3(CCN(Cc4ccncc4)CC3)CC2)cc1`, the INHIBITION worked out at 33%.

Consider `O=C(COc1ccc(F)cc1)N1CCCSCC1CN1CCOCC1` (centres undefined), for which the INHIBITION is 25.3%.

For the compound `CNS(=O)(=O)c1ccc(CNC(=O)C2CCCN(C)C2)cc1` (centres undefined), the INHIBITION is given as -34.8%.

In the case of `Cn1c(C(F)(F)F)nn(CCNC(=O)Nc2ccccc2Cl)c1=O`, the INHIBITION is 21%.

Regarding `COc1ccc([C@@H]2CN(Cc3ccncc3)C[C@H]2N(C)C)cc1`, the INHIBITION turned out to be 33%.

Regarding `Oc1cc(CN2CCC(O)(Cn3ccnc3)CC2)nc2c(Cl)cccc12`, the INHIBITION was 27.6%.

Take `Cn1cnc2c(N3CCCC3)nc(C3CCNCC3)cc21`: the INHIBITION stood at 32.7%.

As for `Cc1cc(NC(=O)C(C)NCCn2cccn2)no1` (centres undefined), the INHIBITION amounted to 58.9%.

In the case of `O=C(c1ncoc1C1CC1)N1CCN(CCOc2ccccc2)CC1`, the INHIBITION is 26.7%.

As for `CCC(=O)c1ccccc1NN1c2ccccc2C(=O)C1(C)OC` (centres undefined), the INHIBITION is given as 17.6%.

`CC(=O)N1CCC(c2cncc(N3CCCCCC3)n2)CC1`: the INHIBITION is 17.4%.

Consider `CN(Cc1ccc(Cl)s1)C(=O)c1ccccc1OCC(N)=O`, for which the INHIBITION worked out at -93.8%.

As to `Cc1ccsc1C(=O)N(C)Cc1ccncc1`, the INHIBITION was found to be 3.1%.

On to `CCN(C)Cc1cccc(CNC(=O)CSCc2ccccn2)c1`, for which the INHIBITION is recorded as 20.8%.

For `CC(C)NC(=O)N1CCC[C@H]1C(=O)NCCCc1cnn(C)c1`, the INHIBITION is recorded as -34.6%.

As to `O=C(CN1CCCC(c2noc(C3CC3)n2)C1)N1CCCC1` (centres undefined), the INHIBITION turned out to be 15.6%.

On to `Fc1cnc(N2CCCn3c(CN4CCOCC4)nnc3C2)nc1`, for which the INHIBITION is -16.9%.
